Source: PubChem BioAssay AID743360 (Molecular Libraries Program, Specialized Chemistry Center, …, 2014)
Unmarked numbers belong to inactive results. Active and inactive are the calls of the source.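 Rule for the calls: active = calcium retention capacity relative to untreated control above about 1.1 ratio (limit read from the data); inactive = the rest.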

Test: mtPTP inhibition via calcium retention, dose response, biochemical, dry powder samples, uHTS hits, Calcium Green-5N (AID 743360)
Settings: isolated mitochondria, Ca retention capacity
Work on `COc1ccc(Cl)cc1S(=O)(=O)Nc1ccc(CCN2CCCCC2)cc1` yielded a CRC/CRC0 ratio at 12.5 uM (higher = more inhibition) of 1.07. `CN1CCN(Cc2ccc(NS(=O)(=O)c3cc(Cl)cc(Cl)c3)cc2)CC1` gave a CRC/CRC0 ratio at 12.5 uM (higher = more inhibition) of 1.1. In the case of `O=C(Nc1ccc(Cl)cc1)c1cc(-c2ccccc2)on1`, the CRC/CRC0 ratio at 12.5 uM (higher = more inhibition) is reported as > 1. In the case of `O=C(Nc1ccc(CN2CCCCC2)cc1)c1cccc(Cl)c1`, the CRC/CRC0 ratio at 12.5 uM (higher = more inhibition) is reported as 1.16 (active). `CC1CCN(CCCC(=O)c2ccc(Br)cc2)CC1` gave a CRC/CRC0 ratio at 12.5 uM (higher = more inhibition) of 1.05. In the case of `CN1CCN(c2ccccc2NC(=O)c2ccc(OCc3ccccc3)cc2)CC1`, the CRC/CRC0 ratio at 12.5 uM (higher = more inhibition) is reported as 1.24 (active). In the case of `O=C(Nc1ccc(CN2CCCCC2)cc1)c1cc(Cl)ccc1O`, the CRC/CRC0 ratio at 12.5 uM (higher = more inhibition) is reported as 1.1 (active). In the case of `COc1ccc(Cl)c(C(=O)Nc2ccc(CCN3CCN(C(=O)OC(C)(C)C)CC3)cc2)c1`, the CRC/CRC0 ratio at 12.5 uM (higher = more inhibition) is reported as 1.11 (active). For `COc1ccc(Cl)cc1C(=O)Nc1ccc(CN2CCN(C)CC2)cc1`, the CRC/CRC0 ratio at 12.5 uM (higher = more inhibition) was 1.24 (active). In the case of `COc1ccc(Cl)c(C(=O)Nc2ccc(CCN3CCCCC3)cc2)c1`, the CRC/CRC0 ratio at 12.5 uM (higher = more inhibition) is reported as > 1. With `O=C(Nc1ccc(Cl)cc1)c1cc(-c2cccc(O)c2)on1` the CRC/CRC0 ratio at 12.5 uM (higher = more inhibition) was 3.44 (active). With `O=C(Nc1ccc(CN2CCCCC2)cc1)c1cccc(OCc2ccccc2)c1` the CRC/CRC0 ratio at 12.5 uM (higher = more inhibition) was 3.54 (active). For `CCN(CC)c1ccc(NC(=O)c2ccc(OC)c(Cl)c2)cc1`, the CRC/CRC0 ratio at 12.5 uM (higher = more inhibition) was 0.976. In the case of `O=C(Nc1ccccc1OCc1ccccc1)c1cc(-c2cccc(O)c2)on1`, the CRC/CRC0 ratio at 12.5 uM (higher = more inhibition) is reported as 1.14 (active). Compound `COc1cccc(-c2cc(C(=O)Nc3cc(Cl)ccc3C)no2)c1` has a CRC/CRC0 ratio at 12.5 uM (higher = more inhibition) of 1.08. In the case of `O=C(Nc1cccc(Cl)c1Cl)c1cc(-c2cccc(O)c2)on1`, the CRC/CRC0 ratio at 12.5 uM (higher = more inhibition) is reported as 4 (active). For `COc1ccc(Cl)cc1C(=O)Nc1ccc(N2CCOCC2)cc1`, the CRC/CRC0 ratio at 12.5 uM (higher = more inhibition) was > 1. In the case of `COc1ccc(Cl)cc1C(=O)Nc1ccc(CN2CCN(C(=O)OC(C)(C)C)CC2)cc1`, the CRC/CRC0 ratio at 12.5 uM (higher = more inhibition) is reported as 1.33 (active). `CN1CCN(CCc2ccc(NS(=O)(=O)c3ccc(F)c(Cl)c3)cc2)CC1` showed a CRC/CRC0 ratio at 12.5 uM (higher = more inhibition) of 1.08. In the case of `O=S(=O)(Nc1ccc(CN2CCCCC2)cc1)c1cc(Cl)cc(Cl)c1`, the CRC/CRC0 ratio at 12.5 uM (higher = more inhibition) is reported as 1.07. With `COc1ccc(/C=C/C(=O)Nc2cccc(Cl)c2)cc1O` the CRC/CRC0 ratio at 12.5 uM (higher = more inhibition) was 6.53 (active). `COc1ccc(Cl)cc1S(=O)(=O)Nc1ccc(CCN2CCN(C)CC2)cc1` gave a CRC/CRC0 ratio at 12.5 uM (higher = more inhibition) of 1.03. With `COc1ccccc1C(=O)Nc1ccc(C(=O)N2CCCCC2)cc1` the CRC/CRC0 ratio at 12.5 uM (higher = more inhibition) was > 1. For `CCN(C(=O)c1cc(Cl)ccc1OC)c1ccccc1`, the CRC/CRC0 ratio at 12.5 uM (higher = more inhibition) was > 1. For `COc1ccc(Cl)cc1C(=O)Nc1ccc(CCN2CCNCC2)cc1`, the CRC/CRC0 ratio at 12.5 uM (higher = more inhibition) was 1.31 (active). With `CCc1ccccc1NC(=O)c1cc(-c2ccccc2)on1` the CRC/CRC0 ratio at 12.5 uM (higher = more inhibition) was > 1. For `CCCc1cc(C(=O)Nc2c(F)cc(F)cc2Br)no1`, the CRC/CRC0 ratio at 12.5 uM (higher = more inhibition) was 1.13 (active). For `O=S(=O)(Nc1ccc(CCN2CCCCC2)cc1)c1cc(Cl)cc(Cl)c1`, the CRC/CRC0 ratio at 12.5 uM (higher = more inhibition) was 1.17 (active). Work on `CCCc1cc(C(=O)Nc2ccc(Br)cc2)no1` yielded a CRC/CRC0 ratio at 12.5 uM (higher = more inhibition) of 1.02. For `COc1ccc(NC(=O)c2cc(-c3ccc(Cl)cc3)on2)cc1Cl`, the CRC/CRC0 ratio at 12.5 uM (higher = more inhibition) was > 1. In the case of `Cc1cc(NC(=O)c2cc(-c3ccc(F)cc3)on2)no1`, the CRC/CRC0 ratio at 12.5 uM (higher = more inhibition) is reported as > 1. With `COc1ccc(NC(=O)c2cc(-c3cccc(O)c3)on2)cc1Cl` the CRC/CRC0 ratio at 12.5 uM (higher = more inhibition) was 3.26 (active). Compound `CC(C)c1cc(C(=O)Nc2ccc(F)cc2F)no1` has a CRC/CRC0 ratio at 12.5 uM (higher = more inhibition) of 1.09.
